About 83,000 compounds went through this panel and 20% of them were active in at least one assay; those are over-represented in the sample as a whole.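 The test compound was applied at a single concentration to cells in 96-well plates for 48 hours, and percent growth was recorded.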 Values without a mark were called inactive. Active and inactive are the calls of the source.

In PubChem BioAssay (NCI) one finds growth data, which are given here for 40 molecules.

This assay deals with OVCAR-8 ovarian. The assay can be described thus: NCI-60 one-dose screen, 48 h (100 = growth as untreated, 0 = no growth, -100 = all killed). The following applies: 10 µM unless noted. The method, then: Growth inhibition of the OVCAR-8 human tumor cell line is measured as a screen for anti-cancer activity. Cells are grown in 96 well plates and exposed to the test compound for 48 hours. Compounds are tested at a single concentration, which is 10^-5 M for most compounds. The reported endpoint is percent growth (GI% or GIPRCNT), where numbers from 0 - 100% represent growth inhibition, and numbers from -100% - 0 represent cell death. For example, a value of 40 represents 60% growth inhibition. A value of 0 means no net growth occurred over the course of the experiment. A value of -40 indicates 40% of cells at the beginning of the experiment died by the end of the experiment. A value of -100 means all cells are dead at the end of the experiment.
NCI-60 Human Tumor Cell Lines Screen was performed using the standard one-dose NCI protocol, which is described in more detail at https://dtp.cancer.gov/discovery_development/nci-60/default.htm.
Compounds with GIPRCNT values below 10 were considered active. Activity score was based on GIPRCNT using the following formula: […]
Score is 0 for GIPRCNT values of 100 or above, 50 for GIPRCNT values of 0, and 100 for GIPRCNT values of -100.
As to `O=C(N/N=C/c1ccc(Oc2ccccc2)cc1)c1cnn2c1NC(c1ccccc1)C2` (stereo not given), the growth was 52.1%.
The result for `CN1CCN(c2ccc(NC3=C(Cl)C(=O)c4ncccc4C3=O)cc2C(F)(F)F)CC1` reads 30.4%; that for `COc1cc2oc(-c3cccc(C(=O)Nc4ccccc4)c3)cc(=O)c2c(O)c1OC`, 15.4%.
The result for `N/C(=N\C(N)=N\c1nc2ccccc2s1)c1ccnc(Br)c1` reads 33.8%.
The result for `CCCCCCNC(=O)Oc1ccc(/C(=C(\C)c2ccccc2)c2ccc(OCCCN(C)C)cc2)cc1` reads 86.9%.
Regarding `COc1cc(C2=NN(C(C)=O)C(c3cc(OC)c(OC)c(OC)c3)C2)ccc1O` (stereo not given), the growth is 24.7%.
The result for `Cc1ccc(-c2nc3ccccn3c2/C=C2/C(=O)Nc3cc(Cl)ccc32)cc1` reads 91.7%; that for `COc1cc2nc(-c3ccc(Cl)cc3)cc(OCCCN3CCCC3)c2cc1OC`, 56.2%.
Take `NS(=O)(=O)c1ccc(Cn2c(SCC(=O)N/N=C/c3ccccc3O)nc3ccccc3c2=O)cc1`: the growth is 44.3%.
The result for `Nc1n[nH]c2cccc(C#Cc3cccc(C(=O)Nc4cc(CN5CCOCC5)cc(C(F)(F)F)c4)c3)c12` reads 28.9%; that for `O=C(NNc1nc2c(F)cccc2n2cccc12)c1cnccn1`, 21.1%.
For the molecule `Fc1ccc(-c2cn3c(nc4ccccc43)c(-c3ccccc3)n2)cc1`, the growth was 73.7%.
The result for `O=S(=O)(NCCNc1nccc(-c2c(-c3cccc(O)c3)nc3occn23)n1)c1ccc(C(F)(F)F)cc1` reads 102%; that for `CC(=O)[C@@H]1CC[C@]2(CO)CC[C@]3(C)[C@H](CC[C@@H]4[C@@]5(C)CCCNC(C)(C)[C@@H]5CC[C@]43C)[C@@H]12`, 105%.
The result for `C=C(C)[C@@H]1CC[C@]2(C(=O)N3CCN(C)CC3)CC[C@]3(C)[C@H](CC[C@@H]4[C@@]5(C)CC[C@H](OCCC#N)C(C)(C)[C@@H]5CC[C@]43C)[C@@H]12` reads 6.81% (active); that for `N=C(N)c1ccc(OCCCCCCCCCCOc2ccc(C(=N)N)cc2)cc1`, -74.5% (active).
The result for `COc1cc(C2=C(c3cn(C)c4ccccc34)COC2=O)cc(OC)c1OC` reads 24.8%; that for `COc1ccc2c(c1)oc1c(C)c3c(c(C)c12)C(=O)N(CCN1CCOCC1)C3=O`, 92%.
In the case of `N#CC1=C(N)Oc2c(ccc3ccccc23)C1c1ccccc1Cl` (stereo not given), the growth was 7.5% (active).
The result for `O=C1Nc2ccc(F)cc2/C1=C\c1c(-c2ccccc2)nc2ccccn12` reads 74.7%; that for `O=C1Nc2cc(-c3cccc(O)c3)ccc2/C1=C/c1ccc[nH]1`, 26.6%.
The result for `COc1ccc(/C=C/c2nc(Nc3ccc(S(=O)(=O)NC(C)=O)cc3)c3ccccc3n2)cc1` reads 76.2%; that for `COc1ccc(C(=O)C2C(C#N)C(C#N)C3C=Cc4ccccc4N32)cc1` (stereo not given), 27.6%; that for `COc1ccc(CNCCN2C(=O)c3ccc4c5c(ccc(c35)C2=O)C(=O)N(CCNCc2ccc(OC)c(OC)c2OC)C4=O)c(OC)c1OC`, -9.78% (active).
The result for `C=C1C(=O)O[C@H]2[C@H]1CC/C(COC(=O)NCc1c[nH]c3ccc(Cl)cc13)=C\CC[C@@]1(C)O[C@@H]21` reads -59.2% (active).
Consider `COc1cc(/C=C\c2cc(OC)c(OC)c(OC)c2)cc(NC(=O)/C=C/c2cc(OC)c(OC)c(OC)c2)c1OC`, for which the growth was 56.6%.
The result for `COc1cc(NC(C)CCCNC(=O)CCC(=O)NCCCNCCCCCCCCNCCCNC(=O)CCC(=O)NCCCC(C)Nc2cc(OC)cc3cccnc23)c2ncccc2c1` (stereo not given) reads 70.6%; that for `CCCCOc1ccc(/C=N/Nc2cc(C)nc3ccc(Br)cc23)cc1`, -50.1% (active); that for `COc1cc(/C=C\c2cc(OC)c(OC)c(OC)c2)cc(N)c1OC`, 89.3%.
The result for `O=C1c2cccc3c(-c4ccc5c(c4)ncn5C4CCCCC4)ccc(c23)C(=O)N1CCO` reads 83.2%; that for `O=C(CCN1CCCC1)Nc1ccc2c(NCc3ccccc3)c3ccccc3nc2c1`, 4.52% (active); that for `O=C1/C=C/[C@@H](O)[C@@H]2C[C@@H](O)C[C@H]2/C=C/CCC[C@H](CCc2ccc3ncccc3c2)O1`, 18%.
The result for `CCOC(=O)[C@@H](C)C[C@H](Cc1ccccc1)NC(=O)c1csc([C@@H](C[C@H](C(C)C)N(C)C(=O)[C@@H](NC(=O)[C@H]2C[C@H](O[Si](C)(C)C(C)(C)C)CCN2C)C(C)C)OC(C)=O)n1` reads -2.84% [9.25 µM] (active); that for `O=Cc1ccc(-c2cn3ccnc3c(-c3ccc4ncn(Cc5ccccc5)c4c3)n2)cc1`, 56%; that for `Cc1ccc(-n2c3c(c(-c4ccccc4)c2-c2ccccc2)C2=NCCN2C=N3)cc1`, 75.2%.
Consider `COC(=O)C(CC=O)C(=O)C(=O)Nc1cccc(C(F)(F)F)c1` (stereo not given), for which the growth is 90.5%.
The result for `CCCOc1ccc(/C=N/Nc2cc(C)nc3ccc(Br)cc23)cc1` reads 88.2%; that for `O=[N+]([O-])CC(c1ccccc1)c1c[nH]c2ccccc12` (stereo not given), 52.7%.
The result for `Nc1c(C(=O)Nc2cccc3cnccc23)sc2nc3c(cc12)C(=O)CCC3` reads 100%; that for `C=C1C(=O)O[C@H]2[C@H]1CC/C(CNS(=O)(=O)c1cccc3ccccc13)=C\CC[C@@]1(C)O[C@@H]21`, 38.5%.
